# Assay outcomes: PubChem BioAssay, several laboratories
# Anthrax LF prot: Bacillus anthracis LF protease inhibitors, primary screen, biochemical, multiplex microsphere, MLPCN library | Lethal factor (Bacillus anthracis), P15917 | multiplex microsphere protease cleavage assay | inhibition, % at 10 µM | 360,000 tested, 0.12% active | AID 588501, 2011; note: plate controls were buffer without enzyme for full effect and enzyme alone for no effect
# Target sequence (P15917 whole entry, looked up): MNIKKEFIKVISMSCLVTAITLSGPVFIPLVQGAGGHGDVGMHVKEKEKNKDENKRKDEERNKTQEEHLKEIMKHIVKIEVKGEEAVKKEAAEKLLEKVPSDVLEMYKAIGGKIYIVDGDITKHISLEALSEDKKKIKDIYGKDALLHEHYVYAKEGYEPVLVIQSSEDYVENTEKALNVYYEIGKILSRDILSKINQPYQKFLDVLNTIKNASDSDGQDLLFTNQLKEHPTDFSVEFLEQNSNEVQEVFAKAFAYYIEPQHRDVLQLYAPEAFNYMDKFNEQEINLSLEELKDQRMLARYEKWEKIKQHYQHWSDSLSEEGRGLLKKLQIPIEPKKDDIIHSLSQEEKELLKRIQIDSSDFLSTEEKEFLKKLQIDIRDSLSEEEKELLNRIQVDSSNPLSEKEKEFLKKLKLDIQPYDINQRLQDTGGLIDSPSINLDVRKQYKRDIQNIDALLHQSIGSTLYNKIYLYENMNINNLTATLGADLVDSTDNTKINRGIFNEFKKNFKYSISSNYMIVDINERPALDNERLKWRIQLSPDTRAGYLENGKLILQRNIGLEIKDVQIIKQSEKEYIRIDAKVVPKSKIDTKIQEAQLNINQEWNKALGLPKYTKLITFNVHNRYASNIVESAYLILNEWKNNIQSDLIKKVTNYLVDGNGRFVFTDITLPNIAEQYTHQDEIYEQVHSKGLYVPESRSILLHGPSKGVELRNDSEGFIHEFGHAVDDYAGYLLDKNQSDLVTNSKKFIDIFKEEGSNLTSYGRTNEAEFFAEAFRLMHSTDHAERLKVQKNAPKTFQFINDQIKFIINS
# Bead autofluor: counter-screen for toxin protease inhibitors: compound fluorescence. compound autofluorescence counterscreen, microsphere flow cytometry; active compounds read high. fluorescence intensity (no concentration beside the values). 360,000 tested, 3.1% active. AID 624483; in the data active = fluorescence intensity above about 16000; inconclusive = no clear call, values can overlap the other calls
# BoNT F protease: BoNT/F light chain protease inhibitors, primary screen, biochemical, flow cytometry, MLPCN library. Botulinum neurotoxin type F light chain protease (Clostridium botulinum). Multiplex microsphere protease cleavage assay. inhibition, % at 10 µM. 360,000 tested, 0.22% active; in the data active = inhibition above about 35%, passing the limit was not always enough; inconclusive = no clear call, values can overlap the other calls; note: plate controls were buffer without enzyme for full effect and enzyme alone for no effect
# GDH-TPI counter: GDH-TPI coupling enzyme inhibitors, primary screen, artefact control for M. tuberculosis FBA inhibitor project, biochemical, absorbance, full deck; GDH-TPI coupled enzyme counterscreen, NADH absorbance; inhibition, % at 4.8 µM; 360,000 tested, 1.2% active; in the data active = inhibition above about 30%;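 note: 0% = DMSO wells and 100% = wells lacking the enzyme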
# Mtb FBA inh: Mtb FBA enzyme inhibitors, primary screen, biochemical, fluorescence, strain H37Rv. purified M. tuberculosis FBA, fluorescence read-out. 360,000 tested, 2.3% active. inhibition, % at 1 µM; in the data active = inhibition above about 27%;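 note: 0% = vehicle and 100% = reference inhibitor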
# BoNT-A LC inh2: BoNT/A light chain protease inhibitors, primary screen, biochemical, flow cytometry, MLPCN library. AID 588499, 2011. Botulinum neurotoxin type A light chain protease (Clostridium botulinum A str. ATCC 3502). multiplex microsphere protease substrate cleavage. 360,000 tested, 0.17% active. inhibition, % at 10 µM; note: plate controls were buffer without enzyme for full effect and enzyme alone for no effect
# BoNTA LC inh 2: BoNT/A light chain protease inhibitors, confirmation, biochemical, flow cytometry, cherry pick 2 | shares compounds with BoNT-A LC inh2 | multiplex microsphere protease cleavage assay | inhibition, % at 10 µM | 150 tested, 10% active; in the data active = inhibition above about 24%
# Anthrax LF CP2: Bacillus anthracis LF protease inhibitors, confirmation, biochemical, multiplex microsphere | shares compounds with BoNT-A LC inh2 | multiplex microsphere protease cleavage assay | inhibition, % at 10 µM | 150 tested, 7% active; in the data active = inhibition above about 25%
# BoNTF LC inh 2: BoNT/F light chain protease inhibitors, confirmation, biochemical, flow cytometry, cherry pick 2 | shares compounds with BoNT-A LC inh2 | inhibition, % at 10 µM | 150 tested, 7% active | AID 602336, 2012 | multiplex microsphere protease cleavage assay; in the data active = inhibition above about 25%
# Active calls of the source: *; ? = inconclusive; nt = no result shown. The list is not random: actives were taken first. Their share in the collection is about 6.7%. Cut-off read from the data, not from the text of the source, unless noted: active = inhibition above about 30%; inconclusive = no clear call, values can overlap the other calls; inactive = below that.
SMILES,Anthrax LF prot,Bead autofluor,BoNT F protease,GDH-TPI counter,Mtb FBA inh,BoNT-A LC inh2,BoNTA LC inh 2,Anthrax LF CP2,BoNTF LC inh 2
O=C(CN1CCN(S(=O)(=O)N2CCCCC2)CC1)Nc1ccc(Br)cc1,5,5265,-2,1,-2,-1,nt,nt,nt
CCC(=O)NCCn1c(C)cc2ccccc21,33*,5062,20,0,2,26,34*,2,28*
Fc1ccc(-c2nc3ccc(Br)cn3c2Cc2ccsc2)cc1,25,6185,-3,nt,3,32*,14,11,0
COc1ccc(OC)c(CNn2c(-c3cccc(C)c3)nc3ccccc3c2=O)c1,-5,8352,-16,-2,3,-2,nt,nt,nt
CCCN(C(=O)c1ccc(N2CCCC2=O)cc1)C1CCS(=O)(=O)C1 (stereo unspecified),7,2848,4,-2,1,1,nt,nt,nt
O=C(c1cc(-c2ccccc2)nc2ccccc12)N1CCCC1,2,5680,-3,-5,3,0,nt,nt,nt
CCOc1cccc2sc(N(CCCN(C)C)C(=O)c3ccc(S(=O)(=O)N4CCCCCC4)cc3)nc12,-2,6254,-9,-3,-1,0,nt,nt,nt
Cc1cccc(-n2ccnc2SCC(=O)c2c(N)n(C3CC3)c(=O)[nH]c2=O)c1C,-5,6296,-2,3,1,1,nt,nt,nt
Cn1ccc2c(-c3ccc4c(c3)OCCO4)cc3c(c21)C1CCC3C1 (stereo unspecified),-14,3482,-30,nt,1,11,5,-5,-24
CC(Oc1ccc(Cl)cc1Cl)C(=O)NCc1ccncc1 (stereo unspecified),-3,15682,-2,8,0,1,nt,nt,nt
CC1CCN(c2ccc3c(c2)S(=O)(=O)c2cccc(C(=O)NC[C@@H]4CCCO4)c2C3=O)CC1,4,3805,-6,-2,-18,2,2,1,5
CCOC(=O)C1CCCN(C(=O)c2cccc3ccccc23)C1 (stereo unspecified),1,6268,-2,-1,-1,-1,nt,nt,nt
CCc1cccc2c(C(=O)COC(=O)c3ccc(O)cc3)c[nH]c12,-2,8987,-18,0,-1,-1,8,15,37*
Cc1cc2ccccc2n1CCNC(=O)COc1ccccc1,-63,1122,-88,2,6,84*,77*,50*,-14
CCOc1ccc2[nH]c(=O)c(C(c3nnnn3C3CCCCC3)N3CCN(C)CC3)cc2c1 (stereo unspecified),6,8586,3,6,23,1,nt,nt,nt
CCOC(=O)c1c(NC(=O)CSc2ncn[nH]2)sc(C(=O)N(C)C)c1C,-3,?,3,10,5,-2,nt,nt,nt
CCCCNC(=O)C1Cc2cc(S(=O)(=O)N3CCCCC3)ccc2N1C(C)=O (stereo unspecified),1,5702,3,-5,-2,2,nt,nt,nt
Cc1cccc(N2CC3=C(C2=O)C(c2ccccc2)NC(=O)N3C)c1 (stereo unspecified),-4,4089,8,4,0,0,nt,nt,nt
COc1ccc(S(=O)(=O)NCc2ccc3c(c2)cc(C)n3C)cc1,-94,1230,-108,-1,-1,79*,24*,14,-15
Cc1cn([C@H]2C[C@H](O)[C@@H](/C=C/C(=O)NCc3cccc4ccccc34)O2)c(=O)[nH]c1=O,0,6134,-5,nt,3,0,nt,nt,nt
Cc1cc2cc(CNS(=O)(=O)c3ccccc3)ccc2n1C,-64,1735,-103,4,0,83*,23,14,-26
Cc1cc2ccccc2n1CCNC(=O)Cc1cccc2ccccc12,-124,1162,-116,0,2,55*,12,10,-5
Cn1c(=O)c(=O)n(C)c2cc(S(=O)(=O)CCC(=O)Nc3cccc(C(F)(F)F)c3)ccc21,-3,5938,1,7,-1,4,nt,nt,nt
CN(C)CC#CCn1c2ccccc2c2ccccc21,15,4262,?,1,0,-3,nt,nt,nt
COc1ccccc1N1CCN(c2ccc3c(c2)S(=O)(=O)c2cccc(C(=O)NCc4cccc(F)c4)c2C3=O)CC1,-10,3870,-3,0,-2,0,2,-2,-4
SMILES,Anthrax LF prot,Bead autofluor,BoNT F protease,GDH-TPI counter,Mtb FBA inh,BoNT-A LC inh2,BoNTA LC inh 2,Anthrax LF CP2,BoNTF LC inh 2
CCN(CC)C(=O)CSc1nc2c(sc(=S)n2-c2ccccc2OC)c(=O)n1-c1ccccc1,9,3828,-8,13,0,-4,nt,nt,nt
COc1ccc(C(=O)OCC(=O)c2c[nH]c3ccccc23)c(OC)c1,-3,8458,-5,-11,0,-4,3,-1,2
COc1ccccc1C(=O)COC(=O)Cc1c[nH]c2ccccc12,5,5107,33,6,1,6,nt,nt,nt
COC(=O)NC1CCC(CC2CCC(NC(=O)OC)CC2)CC1 (stereo unspecified),-2,4078,-8,-5,3,-1,nt,nt,nt
Cc1cc2ccccc2n1CCNC(=O)c1ccc(Br)o1,-117,1384,-145,-1,-1,66*,21,22,-3
COCCNC(=O)C1(C)CCN(C(=O)c2ccc(F)c(C)c2)C1 (stereo unspecified),-2,3039,2,6,2,0,nt,nt,nt
COc1cccc(C(=O)OCC(=O)c2c[nH]c3ccccc23)c1OC,3,2872,7,7,0,1,1,-1,-2
Cc1cc2cc(CNC(=O)c3ccc(C)c([N+](=O)[O-])c3)ccc2[nH]1,-69,3000,-89,16,3,65*,4,3,8
CCOC(=O)c1sc(C)c2c1NC1(CCCCCC1)NC2=O,0,1991,2,10,6,0,nt,nt,nt
O=C(OCC(=O)c1c[nH]c2ccccc12)c1cccc([N+](=O)[O-])c1,39*,5658,-12,-4,-2,33*,14,14,0
COc1ccc(C#Cc2ccc(C3=CC(=O)CC(C)(C)C3=O)cc2)cc1,30*,3071,13,11,-4,29,16,11,16
O=C(COc1ccc2c3c(c(=O)oc2c1)CCC3)N1CCN(c2ccc(F)cc2)CC1,0,4423,-9,26,8,0,nt,nt,nt
CCc1cccc2c(C(=O)COC(=O)c3ccccc3)c[nH]c12,1,2332,-8,3,-4,1,8,14,25*
COc1ccc(CCNC(=O)Cn2c(=O)oc3cc(Cl)ccc32)cc1OC,-3,3986,-3,-6,0,0,nt,nt,nt
Cc1cc2ccccc2n1CCNC(=O)C(C)(C)C,12,2350,-16,0,1,96*,11,10,11
